# Reference: the antibiotic and cytotoxicity screens of Wong et al. (2023)
# About 1,500 (3.8%) of roughly 39,000 compounds were called active. The list comes from a sample in which actives are over-represented; it also holds similar structures and randomly drawn compounds.
# Test system: HSkMC (human skeletal muscle cells)
# Experiment: cytotoxicity call (relative viability < 0.9)
# Conditions: 10 µM
row,SMILES,cytotoxicity call
1,C[C@H]1CN([C@@H](C)CO)C(=O)c2cccc(NS(=O)(=O)c3ccc(F)cc3)c2O[C@@H]1CN(C)C(=O)Nc1ccc(C(F)(F)F)cc1,inactive
2,C[C@@H]1CCCCO[C@@H](CN(C)S(=O)(=O)c2ccccc2)[C@@H](C)CN([C@@H](C)CO)C(=O)c2cc(NC(=O)C3CCCCC3)ccc2O1,inactive
3,C[C@H](CO)N1C[C@H](C)[C@H](CN(C)Cc2ccc(Oc3ccccc3)cc2)Oc2ccc(NS(=O)(=O)c3ccc(Cl)cc3)cc2C1=O,inactive
4,COc1ccc(S(=O)(=O)Nc2cccc3c2O[C@@H](CN(C)S(=O)(=O)c2cccs2)[C@@H](C)CN([C@@H](C)CO)C3=O)cc1,inactive
5,C[C@H](CO)N1C[C@H](C)[C@H](CN(C)Cc2ccc(C(F)(F)F)cc2)OCCCC[C@H](C)Oc2ccc(NC(=O)Nc3ccc4c(c3)OCO4)cc2C1=O,inactive
6,O=C1CN(S(=O)(=O)Cc2ccccc2)C[C@@H]2[C@H](c3ccc(C#Cc4ccc(F)cc4)cc3)[C@H](CO)N12,active
7,C[C@@H]1CN([C@@H](C)CO)C(=O)c2cc(NC(=O)Nc3ccc(F)cc3)ccc2O[C@@H](C)CCCCO[C@H]1CN(C)C(=O)Cc1ccccc1,inactive
8,O=C(Nc1cccnc1)c1nc2ncccn2n1,inactive
9,CC(C)CC#Cc1ccc2c(c1)O[C@@H](CN(C)C(=O)c1cnccn1)[C@@H](C)CN([C@@H](C)CO)S2(=O)=O,inactive
10,C[C@@H]1CN([C@H](C)CO)C(=O)c2cc(NC(=O)Nc3ccc(C(F)(F)F)cc3)ccc2O[C@@H]1CN(C)Cc1ccccc1,inactive
11,C[C@@H]1CCCCO[C@@H](CN(C)Cc2ccccc2)[C@@H](C)CN([C@@H](C)CO)C(=O)c2cc(NC(=O)Nc3ccc(C(F)(F)F)cc3)ccc2O1,active
12,C[C@@H](NC(=O)N(C)C[C@H]1OCc2ccccc2-c2c(n(C)c3ccccc23)C(=O)N([C@@H](C)CO)C[C@@H]1C)c1ccccc1,inactive
13,C[C@@H]1CN([C@@H](C)CO)C(=O)c2cc(NS(=O)(=O)c3ccc(Cl)cc3)ccc2O[C@@H](C)CCCCO[C@H]1CN(C)S(=O)(=O)c1ccc(F)cc1,inactive
14,C[C@H]1CN([C@@H](C)CO)C(=O)c2cc(NC(=O)Nc3ccc(C(F)(F)F)cc3)ccc2O[C@H]1CN(C)S(=O)(=O)c1ccc(Cl)cc1,inactive
15,COc1ccc(S(=O)(=O)Nc2ccc3c(c2)C(=O)N([C@H](C)CO)C[C@H](C)[C@@H](CN(C)C(=O)NC2CCCCC2)OCCCC[C@H](C)O3)cc1,inactive
16,C[C@H](CO)N1C[C@H](C)[C@H](CN(C)Cc2ccc(C(=O)O)cc2)OCCCC[C@H](C)Oc2ccc(NC(=O)C3CCCCC3)cc2C1=O,inactive
17,C[C@@H]1CCCCO[C@H](CN(C)Cc2ccc3c(c2)OCO3)[C@@H](C)CN([C@@H](C)CO)C(=O)c2cc(NC(=O)NC3CCCCC3)ccc2O1,inactive
18,Nc1ncnc2c1c(I)cn2[C@@H]1O[C@H](CO)[C@@H](O)[C@H]1O,inactive
19,O=C(C[C@H]1CC[C@@H]2[C@H](COC[C@H](O)CN2C(=O)c2ccccc2)O1)NCCCN1CCOCC1,inactive
20,C[C@@H]1CN([C@@H](C)CO)C(=O)c2cc(NC(=O)C3CC3)ccc2O[C@H]1CN(C)C(=O)Nc1ccc2c(c1)OCO2,inactive
21,COc1ccc(NC(=O)N(C)C[C@H]2OCCCC[C@@H](C)Oc3ccc(NS(=O)(=O)c4ccc(Cl)cc4)cc3C(=O)N([C@@H](C)CO)C[C@@H]2C)cc1,inactive
22,C[C@@H]1CCCCO[C@@H](CN(C)C(=O)Cc2ccccc2)[C@H](C)CN([C@@H](C)CO)C(=O)c2cc(NC(=O)CCC(F)(F)F)ccc2O1,inactive
23,C[C@H](CO)N1C[C@H](C)[C@H](CN(C)Cc2ccc(Oc3ccccc3)cc2)Oc2ccc(NS(=O)(=O)c3ccccc3)cc2C1=O,inactive
24,O=C1c2ccc3c4c(ccc(c24)C(=O)N1CCCCO)C(=O)N(CCCCO)C3=O,active
